The record followed here is PubChem BioAssay (EPA / NIEHS).

SMILES strings stand for the structures. Several values for one entry are separate records, joined by “and”; a condition that tells them apart may be missing. Identical values can stand only once. Activity calls are given as the source filed them. How the source made its calls: active means hit-call score of the fitted dose curve at least 0.9, where 1 is the maximum; inactive means score below 0.9.

Read-out in this assay: CYP2C8 (gene 1558)
In words: LTEA_HepaRG_CYP2C8: Life Technologies and Expression Analysis (LTEA) Assay for CYP2C8 using HepaRG (AID 2283483). The following applies: mRNA level, 48 h; actives raise or lower the signal. As to the method:
LTEA_HepaRG is a cell based, multiplexed-readout assay that uses HepaRG, a human liver cell line, with measurements taken at 48 hours after chemical dosing on a 96-well plate.LTEA_HepaRG_CYP2C8 is one of 102 assay component(s) measured in the LTEA HepaRG cell culture assay. It is a marker of NR mediated metabolism.Data from the assay component LTEA_HepaRG_CYP2C8 was analyzed into 1 endpoint. This assay endpoint, LTEA_HepaRG_CYP2C8, was analyzed with bidirectional fitting relative to DMSO as the negative control and baseline of activity. Using a type of inducible reporter, measures of mRNA induction for gain or loss-of-signal activity can be used to understand regulation of transcription factor activity. To generalize the intended target to other relatable targets, this assay endpoint is annotated to the cyp intended target family, where the subfamily is xenobiotic metabolism.
A total of 1060 chemcials from the ToxCast library were tested in eight-point concentration-response experiments. Cell culture and cytotoxicity assays were conducted at Thermo Fisher Scientific's Custom Services facility (Madison, WI). A single lot of human HepaRG cells (Thermo Fisher Scientific, Frederick, MD) was used for the cell culture experiments. 96-well format collagen type I coated plates of human HepaRG cells were prepared using established methods. Briefly, cryopreserved HepaRG cells were thawed, plated at a density of approximately 100,000 cells/well in HepaRG Thaw, Plate, and General Purpose media (HPRG770, Thermo Fisher Scientific), and incubated for 48 hours. 0.5% DMSO was selected as vehicle control to balance the requisite need of DMSO in HepaRG cultures to maintain differentiation (for example, baseline metabolism, proportions of hepatocytes vs. cholangiocytes), while enabling further hepatic receptor pathway activation (for example, PXR and CAR) in response to chemical exposure. 48 hours after plating, the culture medium was replaced with HepaRG Serum-Free Incudtion Media. Cells were exposed to each test chemical in duplicate and maintained in CO2 incubators for another 48 hours. Chemical plates were thawed to room temperature and 200x concentrations of treatment groups were prepared. 8-point conentration-reponse curves were made with the highest exposure at 100 uM, followed by half-log dilutions, all in 0.5% DMSO. Each test plate contained variouse controls, induction positive controls (1mM phenobarbital), cytotoxicity positive controls ([…] aflatoxin B1), vehicle controls (0.5% DMSO), and total lysis controls (0.5% DMSO). Cell morphology images were taken using an Essen IncuCyte FLR automated microscope, with six 96-well plates imaged in about 24 minutes. Images were captured and exported and JPEG files. Spent culture media was transfered to black-well plates for the LDH assay, and remaining media was sorted at -80 C for later use. Cells were treated with RLT buffer and frozen until shipped for gene expression analysis. Total RNA was isolated from the cell suspension in 75 uL of Buffer RLT (Qiagen, Germantown, MD 20874) by Quintiles/Expression Analysis (Durham, NC) using a custom isolation procedure. Total RNA from each plate well was transferred to a preamplification plate. Fluidigm's 96.96 Dynamic ArrayTM (Fluidigm, Amsterdam, the Netherlands) technology was used for gene expression analyses by quantitative reverse transcription polymerase chain reaction (qRT-PCR, performed by Quintiles/Expression Analysis, Durham, NC)89. Standard TaqManTM Assays (Applied Biosystems/ThermoFisher Scientific, Foster City, CA) were used to assess the expression of 93 genes selected based on their selectivity and sensitivity to important hepatic receptors known to be modulated by environmental chemicals; importance in human hepatocyte functionality; and hepatotoxicity. […]
Turning to `c1ccc(Nc2ccccc2)cc1`, the outcome was inactive.

Consider `N#CSCSc1nc2ccccc2s1`, for which the compound was called inactive.

Turning to `CCCCCCC(C)OC(=O)COc1nc(F)c(Cl)c(N)c1Cl` (stereo not given), the result was inactive.

Consider `CCCOC(=O)NCCCN(C)C`, for which the compound was classed as inactive.

Turning to `Cc1nn(C)c(Oc2ccccc2)c1C=NOCc1ccc(C(=O)OC(C)(C)C)cc1`, the AC50 was 25.7 µM (active).

Take `CCN(CC)C(=O)c1cccc(C)c1`: the AC50 was 9.19 µM (active).

`C#C[C@]1(O)CC[C@H]2[C@@H]3CCC4=CC(=O)CC[C@@H]4[C@H]3CC[C@@]21CC`: the outcome was inactive.

For `CCOC(=O)C(C)Oc1ccc(Oc2cnc3cc(Cl)ccc3n2)cc1` (stereo not given), the compound was called inactive.

`C#CCOC(=O)[C@@H](C)Oc1ccc(Oc2ncc(Cl)cc2F)cc1`: the call was inactive.

On to `CCOC(=O)COc1cc(-n2ncc(C(F)(F)F)c(C)c2=O)c(F)cc1Cl`, for which the outcome was inactive.

For the compound `COC(=O)c1ccc(I)cc1S(=O)(=O)NC(=O)Nc1nc(C)nc(OC)n1`, the outcome was inactive.

As for `CC(=O)[C@H]1CC[C@H]2[C@@H]3CCC4=CC(=O)CC[C@]4(C)[C@H]3CC[C@]12C`, the AC50 was 37.2 µM (active).

As for `CCOC(=O)c1ccc(O)cc1`, the compound was classed as inactive.

For the compound `CC(C)(C)[C@@H](O)[C@@H](Cc1ccc(Cl)cc1)n1cncn1`, the compound was called inactive.

In the case of `CCCN(CCC)c1c([N+](=O)[O-])cc(C(F)(F)F)c(N)c1[N+](=O)[O-]`, the compound was classed as inactive.

As for `O=C(O)c1ccccc1`, the result was inactive.

Regarding `CCNc1nc(N)nc(Cl)n1`, the result was inactive.

Regarding `CCCCC(CC)COC(=O)c1ccccc1C(=O)O` (stereo not given), the outcome was inactive.

Take `CCOC(=O)C(C)Oc1ccc(Oc2nc3ccc(Cl)cc3o2)cc1` (stereo not given): the compound was classed as inactive.

With `CCCCOCCOCCOCc1cc2c(cc1CCC)OCO2`, the AC50 is 4.61 µM (active).

In the case of `S=C(S)NCCNC(=S)S.[Mn+2].[S-]C([S-])=NCCN=C([S-])[S-].[Zn+2]`, the concentration at half-maximal activity (AC50) is 1.13 µM (active) and 1.15 µM (active) and 1.5 µM (active).

As to `CCN(Cc1c(F)cccc1Cl)c1c([N+](=O)[O-])cc(C(F)(F)F)cc1[N+](=O)[O-]`, the outcome was inactive.

As to `C=CCOC(Cn1ccnc1)c1ccc(Cl)cc1Cl` (stereo not given), the AC50 was 27.2 µM (active).

Regarding `O=C(O)C1(C(=O)Nc2ccc(Cl)cc2Cl)CC1`, the AC50 is 82.6 µM (active).

As for `CCCOC(=O)c1ccc(C(=O)OCCC)nc1`, the call was inactive.

With `C[C@]12CC[C@@H]3c4ccc(O)cc4C[C@@H](CCCCCCCCCS(=O)CCCC(F)(F)C(F)(F)F)[C@H]3[C@@H]1CC[C@@H]2O` (stereo not given in full), the AC50 is 32.6 µM (active).

`CCCCOC(=O)[C@@H](C)Oc1ccc(Oc2ccc(C(F)(F)F)cn2)cc1`: the compound was classed as inactive.

For `CC(C)CCCCCCc1ccc(O)cc1`, the result was inactive.

As to `O=C(Nc1ccc([N+](=O)[O-])cc1Cl)c1cc(Cl)ccc1O`, the AC50 is 3.94 µM (active).

In the case of `CC1(C)C(C=C(Cl)Cl)C1C(=O)OCc1cccc(Oc2ccccc2)c1` (stereo not given), the call was inactive.

For `COCCO`, the compound was called inactive.

As to `C[C@]12C[C@H](O)[C@H]3[C@@H](CCC4=CC(=O)CC[C@@]43C)[C@@H]1CC[C@@H]2C(=O)CO`, the AC50 is 50 µM (active).

Consider `COc1c(Cl)ccc(Cl)c1C(=O)O`, for which the outcome was inactive.

On to `CCC(C)OC(=O)N1CCCCC1CCO` (stereo not given), for which the call was inactive.

Consider `COC(=O)c1ccccc1C(=O)O`, for which the outcome was inactive.

Take `OB(O)O`: the call was inactive.

Take `CCCCOC(=O)C(C)Oc1ccc(Oc2ccc(C(F)(F)F)cn2)cc1` (stereo not given): the call was inactive.

With `CSC(=O)c1cccc2nnsc12`, the call was inactive.

Consider `COC(=O)CSc1cc(N=c2sc(=O)n3n2CCCC3)c(F)cc1Cl`, for which the compound was classed as inactive.

For the compound `CCOC(=O)NCCOc1ccc(Oc2ccccc2)cc1`, the AC50 was 81.1 µM (active).

In general, AC50 refers to the concentration at which the activity in the assay is half-maximal.
